BAZ2B inh: blocks human BAZ2B. AlphaScreen BAZ2B-H3K14Ac peptide displacement. Potency, µM (doses to about 114 µM), for the others: at the highest dose activity change, negative = inhibition, usual class: inhibitors. hit rate 4.4% among 360,000; note: potency is the fitted concentration of half-maximal effect; % is set by controls: 0 for no effect and ±100 for the full control effect; nearly all actives have a fitted effect of over 60% in size
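Inhibition is scored as reduced AlphaScreen emission. The BAZ2B/b-H3(5-23)K14Ac complex (50 nM each) in PBS pH 7.4, 0.01% Tween-20 meets compound (up to 110 uM) for 30 min at RT before bead addition.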
HP1b binding inh: HP1-beta chromodomain-methylated histone interaction inhibition | AlphaScreen HP1-beta / biotin-H3K9me3 peptide binding | Potency, µM (top dose mostly 114 µM), without a hit: top-dose activity change, negative = inhibition, usual class: inhibitors | hit rate 0.56% among 390,000; note: potency is the fitted concentration of half-maximal effect; nearly all actives have a fitted effect of over 70% in size
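HP1-beta protein (50 nM final) preincubated 30 min at room temperature with biotinylated H3(1-18)K9me3 peptide (50 nM) in PBS pH 7.4, 0.01% Tween-20, then compound added for 30 min. AlphaScreen streptavidin donor/nickel chelate acceptor beads (10 ug/mL final), 30 min dark, luminescence read.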
JMJD2A Tudor inh: JMJD2A Tudor domain (human) inhibition; AlphaScreen JMJD2A-Tudor / H3K4me3 peptide binding; O75164; hit rate 4.4% among 390,000; Potency, µM (series often up to 114 µM), without a hit: top-dose activity change, negative = inhibition, most hits filed as inhibitors; note: potency is the fitted concentration of half-maximal effect; % is set by controls: 0 for no effect and ±100 for the full control effect; nearly all actives have a fitted effect of over 50% in size
Target sequence (O75164 whole entry, looked up, the tested form may be a part): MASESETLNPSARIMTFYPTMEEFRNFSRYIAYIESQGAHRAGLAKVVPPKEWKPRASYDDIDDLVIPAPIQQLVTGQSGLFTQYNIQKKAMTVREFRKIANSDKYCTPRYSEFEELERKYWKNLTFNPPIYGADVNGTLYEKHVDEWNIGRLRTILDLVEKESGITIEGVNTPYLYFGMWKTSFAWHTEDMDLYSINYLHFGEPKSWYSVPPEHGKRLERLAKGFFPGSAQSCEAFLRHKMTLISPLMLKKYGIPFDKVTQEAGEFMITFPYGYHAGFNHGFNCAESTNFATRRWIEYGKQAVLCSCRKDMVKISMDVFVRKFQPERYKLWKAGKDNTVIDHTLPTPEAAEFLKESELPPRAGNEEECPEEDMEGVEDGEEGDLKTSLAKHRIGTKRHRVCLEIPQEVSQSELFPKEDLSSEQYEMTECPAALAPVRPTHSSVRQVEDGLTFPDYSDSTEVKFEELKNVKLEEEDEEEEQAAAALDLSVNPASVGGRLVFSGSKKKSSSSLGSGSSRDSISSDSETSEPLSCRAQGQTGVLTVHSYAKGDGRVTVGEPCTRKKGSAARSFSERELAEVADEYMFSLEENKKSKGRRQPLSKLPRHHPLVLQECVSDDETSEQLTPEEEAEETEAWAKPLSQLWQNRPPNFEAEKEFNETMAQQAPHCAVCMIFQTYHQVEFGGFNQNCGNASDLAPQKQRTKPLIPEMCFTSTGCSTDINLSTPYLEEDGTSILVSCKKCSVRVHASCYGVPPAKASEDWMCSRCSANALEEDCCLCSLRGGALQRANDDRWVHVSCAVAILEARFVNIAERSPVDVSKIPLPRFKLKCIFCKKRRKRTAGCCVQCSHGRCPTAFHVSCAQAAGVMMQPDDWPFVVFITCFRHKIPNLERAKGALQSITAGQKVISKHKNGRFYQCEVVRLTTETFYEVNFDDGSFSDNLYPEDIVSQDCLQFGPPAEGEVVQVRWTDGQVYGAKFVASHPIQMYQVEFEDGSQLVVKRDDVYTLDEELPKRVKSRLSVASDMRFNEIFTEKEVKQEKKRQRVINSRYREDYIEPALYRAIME
PI5P4Ka inh: PI5P4K alpha (human) kinase inhibition. P48426. AID 652105. max response, %. PI5P4Kalpha enzyme, ADP-Glo luminescence, 60 min; stronger effect = lower value. hit rate 1.2% among 330,000; active = max response of -50% or lower; inconclusive = between -30% and -50%; inactive = -30% or higher; note: value at the top dose of about 77 µM; % is set by controls: 0 for no effect and ±100 for the full control effect
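ADP-Glo luminescence end-point read after a 60 min room-temperature kinase reaction of PI5P4Kalpha plus substrate, initiated with ATP at 5 microM final. Buffer: 0.038 M HEPES pH 7.4, EGTA, 0.1% CHAPS, 5% DMSO.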
L3MBTL1 block: blocks human L3MBTL1 | AlphaScreen L3MBTL1–H3K9me1 peptide binding | Potency, µM (series often up to 57.1 µM), without a hit: at the top dose activity, negative = inhibition, most hits filed as inhibitors | hit rate 0.66% among 230,000; note: potency is the fitted concentration of half-maximal effect; % is set by controls: 0 for no effect and ±100 for the full control effect; nearly all actives have a fitted effect of over 60% in size
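First, the protein-peptide complex forms for 30 min at room temperature (L3MBTL1 50 nM, biotinylated H3K9me1 peptide 75 nM). Next, compounds are pin-transferred and incubated 30 min. Finally, AlphaScreen beads are added and read after 30 min.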
G9a inh: inhibitors of human histone lysine methyltransferase G9a; Q96KQ7; G9a H3K9 monomethylation, AlphaScreen, 2 h; Potency, µM (series often up to 102 µM), for the others: top-dose activity, negative = inhibition, usual class: inhibitors; hit rate 8.8% among 350,000; note: potency is the fitted concentration of half-maximal effect; % is set by controls: 0 for no effect and ±100 for the full control effect; nearly all actives have a fitted effect of over 75% in size
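Signal arises when biotinylated H3K9 peptide, once monomethylated, bridges streptavidin donor and antibody-captured acceptor beads. Enzyme at 20 nM was preincubated 15 min with test compounds; peptide 500 nM and SAM 20 uM then reacted for 2 h.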
The depositor's hits bear a star; u = inconclusive; x = not tested or not shown; [ ] = remark or other dose. In the library only some 11% were active in any assay of this set; here they are far more common. Unless noted, calls come from the whole dose curve; as a rule, active = well fitted inhibition curve with a large enough effect; inconclusive = small, poorly fitted or top-dose-only effect; inactive = no such curve, though single readings can be large or run the other way.

SMILES	BAZ2B inh	HP1b binding inh	JMJD2A Tudor inh	PI5P4Ka inh	L3MBTL1 block	G9a inh
Cc1ccc(S(=O)(=O)/N=C2\C=C(NS(=O)(=O)c3ccccc3)C(=O)c3ccccc32)c(C)c1	x	22µM*	22µM*	-10	x	x
CCOC(=O)c1c(N)sc2c1CCCC2	u	-19%	u	x	-13%	u
COc1cccc(-c2cc(C(F)(F)F)nc(-n3nc(C)c(Br)c3C)n2)c1	16%	86%	12%	x	x	-12%[59 µM]
CCOC(=O)COc1ccc(Br)cc1/C=C/c1[nH]c(=O)[nH]c(=O)c1[N+](=O)[O-]	13%	-17%	-13%	-59*	x	u
COc1ccc(Nc2nc(Nc3ccc(OC)cc3OC)nc(N3CCOCC3)n2)c(OC)c1	7.9µM*	7%	u	x	x	u
Cc1ccc(S(=O)(=O)/N=C2\C=C(Nc3ccc(O)cc3)C(=O)c3ccccc32)cc1	x	13µM*	5.6µM*	-15	u	x
Cc1cc(/C=N/O)c(C)n1-c1ccc(Br)cc1	45µM*	u	u	4	-15%	u
Cc1c(CNC2CCCCC2)c(C(=O)O)c(C)n1Cc1c(F)cccc1Cl	-15%	0%	-20%	x	x	5%[59 µM]
CC1CCN(C(=S)NC(=O)c2cccs2)CC1	-19%	23%	-10%	-3	x	45µM*
CC(=O)Nc1ccc(S(=O)(=O)NNc2ccc([N+](=O)[O-])cc2)cc1	50µM*	u	6.3µM*	-3	-3%	1.3µM*
CCOc1ccc(-c2cc(C(=O)N3CCN(c4cccc(C(F)(F)F)c4)CC3)c3ccccc3n2)cc1	-5%	13%	-16%	x	x	-7%[59 µM]
COc1ccc(Cn2c(NCC(C)C)nc3c2c(=O)n(C)c(=O)n3C)cc1	-10%	10%	-28%	x	x	-4%[59 µM]
O=C(CSc1nnc2ccccn12)c1ccc2c(c1)OCCO2	-4%	49%	-10%	-13	0%	40µM*
O=C1OCCN1CCNCc1cn(-c2ccc(F)cc2)nc1-c1ccccc1Cl	-18%	28%	-13%	-8	-3%	u
O=C(O)c1ccc(-c2nc(-c3ccccc3)cs2)cc1	1%	24%	-17%	-30	3%	-2%
CN1C=CC=C/C1=C1/SC(=S)N(Cc2ccccc2)C1=O	40µM*	u	u	1	u	u
COc1cccc(CNC(=O)c2ccc(Cn3c(SCc4ccccc4)nc4cccnc43)cc2)c1	-26%	14%	-18%	x	x	-25%[59 µM]
Cc1ccn2c(=O)cc(COc3ccc(NC(=O)COc4ccc(C)c(C)c4)cc3)nc2c1	-1%	25%[57 µM]	-7%	x	x	1%[59 µM]
CCn1cnc2cc(NCc3ccc(Br)cc3)ccc21	45µM*	u	14µM*	0	x	13µM*
COc1ccc(C2C(C(=O)Nc3ccccc3)=C(C)Nc3nc(-c4ccccc4)nn32)cc1OC (stereo not drawn)	-24%	1%	-17%	x	x	-1%[59 µM]
O=C(Nc1ncn[nH]1)c1c(Cl)ccc(Cl)c1Cl	31%	31%	-2%	1	3%	24%[59 µM]
O=c1cc(CSc2n[nH]c(-c3ccccc3)n2)[nH]c2ccccc12	-1%	19%[57 µM]	-23%	x	x	3%[59 µM]
Cc1ccccc1N(C)S(=O)(=O)c1nnc(NC(=O)C(C)C)s1	u	-14%	u	x	x	u
O=c1oc2cc(O)ccc2c2ccccc12	u	15%	-4%	-4	x	2µM*
CC(C)Oc1ccc(CNC(=O)c2cnc3sc(N4CCCC4)nn3c2=O)cc1	-9%	5%	-1%	x	x	15%[59 µM]
SMILES	BAZ2B inh	HP1b binding inh	JMJD2A Tudor inh	PI5P4Ka inh	L3MBTL1 block	G9a inh
CCOc1ccc(Nc2nc(N)nc(CN3CCN(c4ccccc4F)CC3)n2)cc1	56µM*	11%	u	1	-6%	u
Cc1ccc(OCCCc2c(C)n[nH]c2C)cc1	u	26%	-17%	7	x	u
Fc1ccc(-c2cc(-c3nc(-c4ccccc4)no3)[nH]n2)cc1	4%	47%	0%	x	x	-3%[59 µM]
COc1ccc(C(=O)N2CCC3(CC2)CN(c2ccc(-c4ccccc4)cc2)C3)cc1	x	x	x	x	x	-1%[12.7 µM]
COc1ccc(S(=O)(=O)n2c(N)nc3ccccc32)cc1	x	x	x	8	x	x
CCOC(=O)c1c(N2C(=O)Nc3cc(Cl)c(Cl)cc3N2O)sc2c1CCCCC2	u	u	79µM*	u	-13%	x
CCc1ccc(OCCCCn2c(CCNC(=O)C3CCCCC3)nc3ccccc32)cc1	x	28%[57 µM]	-9%[57.1 µM]	x	x	x
CCc1ccc(-n2c(C)nc3cc(C(=O)NCCc4ccccc4)ccc32)cc1	-15%	29%	-28%	x	x	u
CC(C)C[C@H](NC(=O)NCc1ccc(Cl)cc1)C(=O)O	2%	13%	-25%	5	4%	35µM*
Cc1ccc(-c2c(C(=O)N/N=C/C3CCCCC3)nnn2-c2nonc2N)cc1	79µM*	56%	-3%	0	x	1%
COc1ccc(CC(=O)Oc2ccc(C)cc2C)cc1	130%	189%	194%	-1	56%	126%[59 µM]

Compound activity (PubChem BioAssay)
